Experimental data from PubChem BioAssay (NCATS).
Results filed as inconclusive are left out. Calls of active or inactive are those of the source. Calls come from the whole dose curve; as a rule, active = well fitted curve in the direction sought with a large enough effect; inconclusive = small, poorly fitted or top-dose-only effect, or another doubt; inactive = no such curve, though single readings can be large; an effect the other way counts as inactive or inconclusive.

How the values were obtained:
[1] = qHTS of pediatric cancer cell lines to identify multiple opportunities for drug repurposing: Primary screen for A673 cells (AID 1347092); note: % is set by controls: 0 for no effect and ±100 for the full control effect; nearly all actives have a fitted effect of over 45% in size
How it was run: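 A673 cells (500-1,000 cells/well in growth media) were pre-incubated 5 h at 37 degrees C, then exposed to compounds for 48 h. Viability was read as CellTiter-Glo luminescence; concentration-response curves came directly from the primary screen.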

[2] = qHTS of pediatric cancer cell lines to identify multiple opportunities for drug repurposing: Primary screen for SK-N-MC cells (AID 1347093); note: potency is the fitted concentration of half-maximal effect;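 for activity change, negative = cytotoxic: series mostly up to about 46 µM; plate controls were DMSO neutral control for no effect and bortezomib for full effect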
How it was run: (§1)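 Metabolically active cells were quantified by ATP-dependent luminescence (CellTiter-Glo, 15 min at room temperature) following 48 h treatment. Cells had been plated at 500-1,000 per well and settled for 5 h beforehand.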

[3] = qHTS of pediatric cancer cell lines to identify multiple opportunities for drug repurposing: Primary screen for BT-37 cells (AID 1347094);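 note: series mostly up to about 57 µM; plate controls were DMSO for no effect and bortezomib for full effect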
How it was run: (§2)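 Phenotypic viability qHTS, 48 h compound exposure, CellTiter-Glo luminescence read-out; multi-concentration dosing so that potency and efficacy derive directly from the primary screen's curves.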

[4] = qHTS of pediatric cancer cell lines to identify multiple opportunities for drug repurposing: Primary screen for NB-EBc1 cells (AID 1347095);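 note: plate controls were DMSO neutral control for no effect and bortezomib for full effect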
How it was run: as §2

[5] = qHTS of pediatric cancer cell lines to identify multiple opportunities for drug repurposing: Primary screen for U-2 OS cells (AID 1347096);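 note: plate controls were DMSO wells for no effect and bortezomib positive control wells for full effect; nearly all actives have a fitted effect of over 50% in size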
How it was run: (§3)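 Cells (500-1,000/well) in growth media were settled 5 h at 37 degrees C, then given compounds for 48 h. Viability was read as CellTiter-Glo luminescence. Primary runs used MIPE at 11 points (0.78 nM-46 µM) and NPC at 8 points (0.59 nM-46 µM); follow-ups used 11 points.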

[6] = qHTS of pediatric cancer cell lines to identify multiple opportunities for drug repurposing: Primary screen for Saos-2 cells (AID 1347097); note: % is set by controls: 0 for no effect and ±100 for the full control effect; nearly all actives have a fitted effect of over 40% in size
How it was run: as §2

[7] = qHTS of pediatric cancer cell lines to identify multiple opportunities for drug repurposing: Primary screen for SK-N-SH cells (AID 1347098);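 note: DMSO served as neutral control and bortezomib at 2.3 µM as positive control; % is set by controls: 0 for no effect and ±100 for the full control effect; nearly all actives have a fitted effect of over 65% in size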
How it was run: (§4)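 Cells (500-1,000/well) rested 5 h, then received compounds for 48 h; metabolically active cells were measured by CellTiter-Glo luminescence. Final concentrations spanned up to 46 µM (MIPE, 11-point) or 0.59 nM-46 µM (NPC, 8-point) in primary screens, 11-point in follow-ups.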

[8] = qHTS of pediatric cancer cell lines to identify multiple opportunities for drug repurposing: Primary screen for NB1643 cells (AID 1347099);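 note: plate controls were DMSO neutral control for no effect and bortezomib positive control for full effect; nearly all actives have a fitted effect of over 50% in size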
How it was run: as §2

[9] = qHTS of pediatric cancer cell lines to identify multiple opportunities for drug repurposing: Primary screen for LAN-5 cells (AID 1347100);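 note: plate controls were DMSO neutral control for no effect and bortezomib positive control for full effect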
How it was run: as §3

[10] = qHTS of pediatric cancer cell lines to identify multiple opportunities for drug repurposing: Primary screen for BT-12 cells (AID 1347101);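 note: plate controls were DMSO for no effect and bortezomib positive control for full effect; nearly all actives have a fitted effect of over 25% in size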
How it was run: as §4

[11] = qHTS of pediatric cancer cell lines to identify multiple opportunities for drug repurposing: Primary screen for Rh18 cells (AID 1347102); note: % is set by controls: 0 for no effect and ±100 for the full control effect; nearly all actives have a fitted effect of over 65% in size
How it was run: as §3

[12] = qHTS of pediatric cancer cell lines to identify multiple opportunities for drug repurposing: Primary screen for RD cells (AID 1347104);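 note: plate controls were DMSO for no effect and bortezomib for full effect; nearly all actives have a fitted effect of over 55% in size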
How it was run: as §2

[13] = qHTS of pediatric cancer cell lines to identify multiple opportunities for drug repurposing: Primary screen for MG 63 (6-TG R) cells (AID 1347105); note: % is set by controls: 0 for no effect and ±100 for the full control effect; nearly all actives have a fitted effect of over 50% in size
How it was run: as §2

[14] = qHTS of pediatric cancer cell lines to identify multiple opportunities for drug repurposing: Primary screen for Rh30 cells (AID 1347107); note: series mostly up to about 46 µM; % is set by controls: 0 for no effect and ±100 for the full control effect; nearly all actives have a fitted effect of over 75% in size
How it was run: as §3

[15] = qHTS of pediatric cancer cell lines to identify multiple opportunities for drug repurposing: Primary screen for Rh41 cells (AID 1347108);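 note: series mostly up to about 46 µM; luminescence drop marks cytotoxic hits; nearly all actives have a fitted effect of over 70% in size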
How it was run: as §2

[16] = qHTS of pediatric cancer cell lines to identify multiple opportunities for drug repurposing: Primary screen for control Hh wild type fibroblast cells (AID 1347106);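 note: series mostly up to about 46 µM; % is set by controls: 0 for no effect and ±100 for the full control effect; a drop in luminescence marks cytotoxicity and a rise apparent proliferation; nearly all actives have a fitted effect of over 55% in size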
How it was run: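 Viability after 48 h compound treatment at 37C, 500-1,000 cells/well, read as ATP luminescence with CellTiter-Glo. Primary screens used 11-point (MIPE, 0.78 nM-46 µM) or 8-point (NPC, 0.59 nM-46 µM) final concentrations; follow-up screens used 11-point dilutions.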

[17] = qHTS of pediatric cancer cell lines to identify multiple opportunities for drug repurposing: Primary screen for OHS-50 cells (AID 1347103); note: nearly all actives have a fitted effect of over 40% in size; note: potency is the fitted concentration of half-maximal effect;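 for activity change, negative = cytotoxic: plate controls were DMSO neutral control for no effect and bortezomib positive control for full effect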
How it was run: as §4

[18] = qHTS of pediatric cancer cell lines to identify multiple opportunities for drug repurposing: Confirmatory screen for NB1643 cells (AID 1347109);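 note: plate controls were DMSO for no effect and bortezomib for full effect; nearly all actives have a fitted effect of over 45% in size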
How it was run: as §3

[19] = qHTS of pediatric cancer cell lines to identify multiple opportunities for drug repurposing: Confirmatory screen for A673 cells (AID 1347110); note: nearly all actives have a fitted effect of over 65% in size; note: potency is the fitted concentration of half-maximal effect
How it was run: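 A673 cells seeded at 500-1,000 cells/well, rested 5 h, then dosed; primary MIPE 11-point (0.78 nM to 46 µM), NPC (0.59 nM to 46 µM); confirmatory 11-point. CellTiter-Glo luminescence after 48 h.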

[20] = qHTS of pediatric cancer cell lines to identify multiple opportunities for drug repurposing: Confirmatory screen for SK-N-MC cells (AID 1347111);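 note: cells exposed to compound for 48 h before the readout; plate controls were DMSO for no effect and bortezomib for full effect; nearly all actives have a fitted effect of over 70% in size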
How it was run: as §1

Nc1ccc(/C=C/c2ccc(N)cc2S(=O)(=O)O)c(S(=O)(=O)O)c1
inactive: activity change, negative = cytotoxic [1] 1.22% [at 0.597 µM] | activity change, negative = cytotoxic [2] -3.26% [at 0.597 µM] | activity change, negative = cytotoxic [3] 22.8% [at 0.745 µM] | activity change, negative = cytotoxic [4] 25.1% [at 0.597 µM] | activity change, negative = cytotoxic [5] 17% [at 0.597 µM] | activity change, negative = cytotoxic [6] 2.49% [at 0.597 µM] | activity change, negative = cytotoxic [7] 12.2% [at 0.741 µM] | activity change, negative = cytotoxic [8] 24.7% [at 0.597 µM] | activity change, negative = cytotoxic [9] 21.1% [at 0.597 µM] | activity change, negative = cytotoxic [10] 16.8% [at 0.745 µM] | activity change, negative = cytotoxic [11] 24% [at 0.597 µM] | activity change, negative = cytotoxic [12] 13.1% [at 0.597 µM] | activity change, negative = cytotoxic [13] 9.42% [at 0.597 µM] | activity change, negative = cytotoxic [14] 24.6% [at 0.597 µM] | activity change, negative = cytotoxic [15] 37.3% [at 0.597 µM]

COc1cc2c(cc1OC)[C@@H]1CC(=O)[C@@H](CC(C)C)CN1CC2
inactive: Potency [1] | Potency [2] | Potency [3] | Potency [4] | Potency [5] | Potency [6] | Potency [7] | Potency [8] | Potency [9] | Potency [10] | Potency [11] | Potency [12] | Potency [13] | Potency [16] | Potency [14] | Potency [15]

NC(CS)C(=O)O (stereo not drawn)
inactive: Potency [1] | Potency [2] | Potency [3] | Potency [4] | Potency [5] | Potency [6] | Potency [7] | Potency [8] | Potency [9] | Potency [10] | Potency [11] | Potency [17] | Potency [12] | Potency [13] | Potency [14] | Potency [15]

CN=C(NC#N)NCCSCc1csc(N=C(N)N)n1
inactive: Potency [1] | Potency [2] | Potency [3] | Potency [4] | Potency [5] | Potency [6] | Potency [7] | Potency [8] | Potency [9] | Potency [11] | Potency [17] | Potency [12] | Potency [13] | Potency [16] | Potency [14] | Potency [15]

C=CCc1ccc(O)c(OC)c1
inactive: Potency [1] | Potency [2] | Potency [3] | Potency [4] | Potency [5] | Potency [6] | Potency [7] | Potency [8] | Potency [9] | Potency [10] | Potency [11] | Potency [12] | Potency [13] | Potency [16] | Potency [14] | Potency [15]

Cc1onc(-c2c(Cl)cccc2Cl)c1C(=O)N[C@@H]1C(=O)N2[C@@H]1SC(C)(C)[C@@H]2C(=O)O
inactive: Potency [1] | Potency [2] | Potency [3] | Potency [4] | Potency [5] | Potency [6] | Potency [7] | Potency [8] | Potency [9] | Potency [10] | Potency [11] | Potency [12] | Potency [13] | Potency [16] | Potency [14] | Potency [15]

CC1(C)O[C@@H]2C[C@H]3[C@@H]4C[C@H](F)C5=CC(=O)CC[C@]5(C)[C@H]4[C@@H](O)C[C@]3(C)[C@]2(C(=O)CO)O1
inactive: Potency [1] | Potency [2] | Potency [3] | Potency [4] | Potency [5] | Potency [6] | Potency [7] | Potency [8] | Potency [9] | Potency [10] | Potency [11] | Potency [17] | Potency [12] | Potency [13] | Potency [14] | Potency [15] | Potency [18] | Potency [19]

CCOC(=O)COc1ccc2c(C)c(CCN(CC)CC)c(=O)oc2c1Cl
inactive: Potency [1] | Potency [2] | Potency [3] | Potency [4] | Potency [5] | Potency [6] | Potency [7] | Potency [8] | Potency [9] | Potency [10] | Potency [11] | Potency [12] | Potency [13] | Potency [16] | Potency [14] | Potency [15]

CC(O)(P(=O)(O)O)P(=O)(O)O
inactive: Potency [1] | Potency [2] | Potency [3] | Potency [4] | Potency [5] | Potency [6] | Potency [7] | Potency [8] | Potency [9] | Potency [10] | Potency [11] | Potency [17] | Potency [12] | Potency [13] | Potency [14] | Potency [15]

C[C@H]1C[C@H]2[C@@H]3CCC4=CC(=O)C=C[C@]4(C)[C@@]3(Cl)[C@@H](O)C[C@]2(C)[C@@]1(O)C(=O)CO
active: Potency [2] 15 µM | Potency [17] 24.6 µM | Potency [19] 18.5 µM
inactive: Potency [1] | Potency [3] | Potency [4] | Potency [5] | Potency [6] | Potency [7] | Potency [8] | Potency [9] | Potency [10] | Potency [11] | Potency [12] | Potency [13] | Potency [16] | Potency [14] | Potency [15] | Potency [18] | Potency [20]

CC(=O)Oc1ccc(C(=C2CCCCC2)c2ccc(OC(C)=O)cc2)cc1
inactive: Potency [1] | Potency [2] | Potency [3] | Potency [4] | Potency [5] | Potency [6] | Potency [7] | Potency [8] | Potency [9] | Potency [10] | Potency [11] | Potency [12] | Potency [13] | Potency [16] | Potency [14] | Potency [15]

CN=C(NC#N)Nc1ccc(C2=NNC(=O)CC2C)cc1 (stereo not drawn)
inactive: Potency [1] | Potency [2] | Potency [3] | Potency [4] | Potency [5] | Potency [6] | Potency [7] | Potency [8] | Potency [9] | Potency [11] | Potency [17] | Potency [12] | Potency [13] | Potency [16] | Potency [14] | Potency [15]

CCCCC1=NC2(CCCC2)C(=O)N1Cc1ccc(-c2ccccc2-c2nn[nH]n2)cc1
inactive: Potency [1] | Potency [2] | Potency [3] | Potency [4] | Potency [5] | Potency [6] | Potency [7] | Potency [8] | Potency [9] | Potency [10] | Potency [11] | Potency [12] | Potency [13] | Potency [16] | Potency [14] | Potency [15]
